From PubChem BioAssay (EPA / NIEHS)
Calls of active or inactive are those of the source. Rule for the calls: active = hit-call score of the fitted dose curve at least 0.9, where 1 is the maximum; inactive = score below 0.9.

What was measured:
Settings in all cases: mRNA level, 48 h; actives raise or lower the signal
[1] = read-out: JUN Transcription Factor, JUN (gene 3725); experiment: LTEA_HepaRG_JUN: Life Technologies and Expression Analysis (LTEA) Assay for JUN Transcription Factor using HepaRG (AID 2283513)
How it was run: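 Gene-expression endpoint: JUN mRNA (qRT-PCR, normalized to three reference genes) in HepaRG cultures treated 48 h with chemicals, duplicate wells, 100 uM maximum with half-log dilutions; bidirectional fitting relative to 0.5% DMSO.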

[2] = read-out: Lipase C (LIPC), LIPC (gene 3990); experiment: LTEA_HepaRG_LIPC: Life Technologies and Expression Analysis (LTEA) Assay for Lipase C (LIPC) using HepaRG (AID 2283514)
How it was run: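 In this multiplexed gene-expression screen, human HepaRG cultures received test chemicals for 48 h across eight concentrations with 100 uM highest, in duplicate. Values reflect LIPC mRNA induction or suppression versus DMSO vehicle, from normalized qRT-PCR.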

[3] = read-out: Lipoprotein lipase (LPL), LPL (gene 4023); experiment: LTEA_HepaRG_LPL: Life Technologies and Expression Analysis (LTEA) Assay for Lipoprotein lipase (LPL) using HepaRG (AID 2283515)
How it was run: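 Concentration-response testing used half-log steps from 100 uM in 0.5% DMSO on human HepaRG cells, 48 h, duplicate wells. Phenobarbital 1 mM served as induction control; LPL mRNA was normalized to ACTB, GAPDH, POLR2A.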

[4] = read-out: MicroRNA 122 (MIR122), gene 406906; experiment: LTEA_HepaRG_MIR122: Life Technologies and Expression Analysis (LTEA) Assay for MicroRNA 122 (MIR122) using HepaRG (AID 2283516); note: the transcript read is the microRNA miR-122
How it was run: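 Changes in transcript abundance, up or down relative to 0.5% DMSO vehicle, were scored after 48 h chemical treatment of HepaRG cells (maximum 100 uM). Quantification used TaqMan qRT-PCR normalized to housekeeping genes.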

[5] = read-out: matrix metalloproteinase-10 (MMP10), MMP10 (gene 4319); experiment: LTEA_HepaRG_MMP10: Life Technologies and Expression Analysis (LTEA) Assay for matrix metalloproteinase-10 (MMP10) using HepaRG (AID 2283517)
How it was run: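 In differentiated HepaRG cultures kept in 0.5% DMSO, test chemicals act for 48 h over an eight-point range with a top dose of 100 uM. Expression is then quantified by TaqMan RT-PCR against ACTB, GAPDH and POLR2A.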

[6] = read-out: matrix metalloproteinase-3 (MMP3), MMP3 (gene 4314); experiment: LTEA_HepaRG_MMP3: Life Technologies and Expression Analysis (LTEA) Assay for matrix metalloproteinase-3 (MMP3) using HepaRG (AID 2283519)
How it was run: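 Human liver HepaRG cultures received chemicals (top concentration 100 uM, 0.5% DMSO) for 48 h in duplicate. MMP3 mRNA induction or loss was then assessed via TaqMan qRT-PCR with housekeeping-gene normalisation.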

[7] = read-out: Paternally Expressed 10 (PEG10), PEG10 (gene 23089); experiment: LTEA_HepaRG_PEG10: Life Technologies and Expression Analysis (LTEA) Assay for Paternally Expressed 10 (PEG10) using HepaRG (AID 2283520);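 for AC50: PEG10 transcript by qRT-PCR normalised to ACTB GAPDH and POLR2A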
How it was run: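 After 48 h exposure of differentiated HepaRG cells (0.5% DMSO vehicle, eight concentrations up to 100 uM, duplicates), PEG10 mRNA was measured by TaqMan qRT-PCR. Values were normalised to endogenous control genes and analysed bidirectionally against vehicle.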

[8] = read-out: Nuclear factor NF-kappa-B p105 subunit (Homo sapiens) (UniProt P19838); experiment: LTEA_HepaRG_NFKB1: Life Technologies and Expression Analysis (LTEA) Assay for Nuclear Factor Kappa B Subunit 1 (NFKB1) using HepaRG (AID 2283521)
How it was run: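 Differentiated human HepaRG cells were exposed for 48 h in serum-free induction medium to eight concentrations (top 100 uM, half-log steps, 0.5% DMSO), in duplicate. NFKB1 mRNA was measured by TaqMan qRT-PCR, normalized to ACTB/GAPDH/POLR2A, and fitted bidirectionally against DMSO.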

[9] = read-out: MYC, MYC (gene 4609); experiment: LTEA_HepaRG_MYC: Life Technologies and Expression Analysis (LTEA) Assay for MYC using HepaRG (AID 2283518)
How it was run: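 qRT-PCR read-out of MYC transcript (Fluidigm TaqMan, housekeeping-normalized) after 48 h chemical exposure of HepaRG cells; eight concentrations, top 100 uM, half-log steps. Bidirectional curve fitting against 0.5% DMSO vehicle baseline.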

[10] = read-out: Protein phosphatase 2A (PPP2R4), PTPA (gene 5524); experiment: LTEA_HepaRG_PPP2R4: Life Technologies and Expression Analysis (LTEA) Assay for Protein phosphatase 2A (PPP2R4) using HepaRG (AID 2283522)
How it was run: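 Using HepaRG cultures maintained in 0.5% DMSO, chemicals are tested 48 h at up to 100 uM in duplicate. Induction or suppression of PPP2R4 mRNA, measured by qRT-PCR, is fitted bidirectionally against the vehicle baseline.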

Measured: AC50

Nuclear factor NF-kappa-B p105 subunit (Homo sapiens), sequence (P19838 whole entry, looked up): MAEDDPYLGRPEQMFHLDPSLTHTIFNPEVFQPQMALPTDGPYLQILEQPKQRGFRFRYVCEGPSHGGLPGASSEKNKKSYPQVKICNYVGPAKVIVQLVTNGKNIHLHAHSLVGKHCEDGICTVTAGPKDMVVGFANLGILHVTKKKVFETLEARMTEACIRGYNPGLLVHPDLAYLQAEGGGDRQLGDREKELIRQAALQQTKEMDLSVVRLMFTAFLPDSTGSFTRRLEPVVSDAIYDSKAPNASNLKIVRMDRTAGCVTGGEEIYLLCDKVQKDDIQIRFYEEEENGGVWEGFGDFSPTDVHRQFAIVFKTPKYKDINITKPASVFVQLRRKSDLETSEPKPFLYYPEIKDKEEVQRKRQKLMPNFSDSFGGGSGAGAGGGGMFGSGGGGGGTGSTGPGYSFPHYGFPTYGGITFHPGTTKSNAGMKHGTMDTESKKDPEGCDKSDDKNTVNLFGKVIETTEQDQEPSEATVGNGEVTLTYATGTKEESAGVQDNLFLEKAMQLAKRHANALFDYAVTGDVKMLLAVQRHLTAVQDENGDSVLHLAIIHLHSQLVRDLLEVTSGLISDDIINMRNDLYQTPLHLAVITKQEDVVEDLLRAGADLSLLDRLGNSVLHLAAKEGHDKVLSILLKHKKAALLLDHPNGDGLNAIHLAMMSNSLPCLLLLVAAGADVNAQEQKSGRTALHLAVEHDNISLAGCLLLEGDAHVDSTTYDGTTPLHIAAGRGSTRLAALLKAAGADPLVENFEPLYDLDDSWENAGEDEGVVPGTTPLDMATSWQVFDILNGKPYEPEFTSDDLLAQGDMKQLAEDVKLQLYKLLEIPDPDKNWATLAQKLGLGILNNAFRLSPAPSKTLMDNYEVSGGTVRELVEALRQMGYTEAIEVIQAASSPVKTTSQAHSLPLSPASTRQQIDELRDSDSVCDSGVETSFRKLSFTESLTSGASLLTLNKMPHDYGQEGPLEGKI

OCC(O)CO
active: [8] 1.06 µM
not listed: [9] | [10]
inactive: all other assays above

CCCCCCC(CCCCCCCCCCC(=O)OCC(COC(C)=O)OC(C)=O)OC(C)=O (centres undefined)
not listed: [2]
inactive: all other assays above

CC(C)c1cccc(C(C)C)c1NC(=O)NS(=O)(=O)c1cc(C(C)(C)O)co1
not listed: [8] | [9]
inactive: all other assays above

CC(=O)OC1CC(C)OC(C)O1 (centres undefined)
not listed: [9]
inactive: all other assays above

CC1(C)C(=O)NC(=O)N1CO
not listed: [2] | [10]
inactive: all other assays above

NCCOCCOCCN
not listed: [2] | [10]
inactive: all other assays above

CCCCCCCCCCCCCCOS(=O)(=O)O
not listed: [2] | [8] | [10]
inactive: all other assays above

C=CCc1ccc(OC)c(OC)c1
not listed: [9] | [10]
inactive: all other assays above

Cc1cc(Cc2ccc(N)c(C)c2)ccc1N
not listed: [2] | [10]
inactive: all other assays above

CN(C)C(=O)NC1(c2ccccc2)CCN(CCC[C@]2(c3ccc(Cl)c(Cl)c3)CCCN(C(=O)c3ccccc3)C2)CC1
active: [1] 20.2 µM | [5] 19.4 µM | [6] 18.2 µM | [7] 12.5 µM | [8] 21.3 µM | [10] 21.2 µM
inactive: [2] | [3] | [4]

O=C1O[C@H]([C@H](O)CO)C(O)=C1O
not listed: [8] | [9]
inactive: all other assays above

CC(C)c1cccc(C(C)C)c1
not listed: [2]
inactive: all other assays above

S=c1[nH]c2ccccc2s1
not listed: [2] | [8] | [10]
inactive: all other assays above

CCc1cc(C2=C(C(=O)O)N(c3ccccc3C(F)(F)F)S(=O)(=O)c3ccccc32)cc2c1OCO2
active: [2] 80.1 µM | [3] 74.3 µM | [6] 50 µM | [7] 28.5 µM
inactive: [1] | [4] | [5] | [10]

CN(C)CCCN(C)CCCN(C)C
not listed: [2]
inactive: all other assays above

C/C=C/c1ccc(OC)cc1
not listed: [9]
inactive: all other assays above

CCCCCCC(C=O)=Cc1ccccc1
not listed: [2] | [10]
inactive: all other assays above

Cc1c(C)c2c(c(C)c1O)CCC(C)(COc1ccc(CC3SC(=O)NC3=O)cc1)O2 (centres undefined)
inactive: [6] | [10]
active: [1] 70.9 µM | [3] 4.12 µM | [4] 83.9 µM | [5] 48.5 µM | [7] 91.5 µM | [8] 77 µM

Cc1cc(SC2=C(O)C[C@@](CCc3ccc(N)cc3)(C(C)C)OC2=O)c(C(C)(C)C)cc1CO
not listed: [2] | [9]
inactive: all other assays above

CC(=O)O[C@]1(C(C)=O)CC[C@H]2[C@@H]3C=C(Cl)C4=CC(=O)[C@@H]5C[C@@H]5[C@]4(C)[C@H]3CC[C@@]21C
inactive: [1] | [5] | [6] | [7] | [8]
active: [3] 13.3 µM

C/C=C/C=C/C(=O)O
not listed: [2] | [8]
inactive: all other assays above

O=C(O)CN(CC(=O)O)CC(=O)O
not listed: [2] | [9]
inactive: all other assays above

Oc1ccc(O)cc1
not listed: [2] | [9]
inactive: all other assays above

OCC(CO)n1cnc(-c2ccc(F)cc2)c1-c1ccnc(Oc2ccccc2)n1
active: [6] 13.5 µM
not listed: [2] | [9] | [10]
inactive: all other assays above

CN(C)CCCN1c2ccccc2Sc2ccc(Cl)cc21
inactive: [3] | [6] | [10]
active: [1] 94 µM | [4] 85.7 µM | [5] 85.1 µM | [7] 18.2 µM | [8] 78.4 µM

Nc1nc(=S)c2[nH]cnc2[nH]1
active: [1] 7.57 µM | [3] 19.1 µM | [4] 11.9 µM | [9] 11.4 µM | [7] 7.2 µM
inactive: [5] | [6] | [10]

Nc1nc(Cl)nc2c1ncn2[C@H]1C[C@H](O)[C@@H](CO)O1
inactive: [9] | [8]
active: [2] 1.03 µM | [3] 1.03 µM | [4] 1.55 µM | [5] 1.72 µM | [6] 3.75 µM | [7] 0.636 µM | [10] 1.92 µM

CC(=O)[C@@]1(O)CC[C@H]2[C@@H]3CCC4=CC(=O)CC[C@]4(C)[C@H]3CC[C@@]21C
active: [7] 7.76 µM
not listed: [2]
inactive: all other assays above

NC1CCCCC1
not listed: [2] | [8]
inactive: all other assays above

Cc1cn([C@H]2C=C[C@@H](CO)O2)c(=O)[nH]c1=O
not listed: [2] | [8]
inactive: all other assays above

O=C1c2c(O)cccc2Cc2cccc(O)c21
inactive: [1] | [3] | [4] | [5] | [6] | [7]

COC(=O)[C@H]1[C@H]2C[C@@H]3c4[nH]c5cc(OC)ccc5c4CCN3C[C@H]2C[C@@H](OC(=O)c2cc(OC)c(OC)c(OC)c2)[C@@H]1OC
active: [1] 8.38 µM | [4] 55 µM | [5] 25.3 µM | [9] 29.1 µM
inactive: [3] | [6] | [10]

CC(=O)O
not listed: [2] | [8]
inactive: all other assays above

N[C@@H](Cc1c[nH]c2ccccc12)C(=O)O
not listed: [2] | [9]
inactive: all other assays above

O=C(NS(=O)(=O)/C=C/c1cccs1)c1ccc(F)cc1Br
inactive: [1] | [3] | [4] | [5] | [6]
active: [7] 50 µM

COc1ccc(C(=O)Nc2nc3ccccc3c(NCc3ccccc3)c2C#N)cc1
inactive: [1] | [5]
active: [3] 4.35 µM | [4] 14.7 µM | [6] 9.92 µM | [7] 16.1 µM

CCCCCCCC(=O)OC
active: [3] 12.4 µM
not listed: [2]
inactive: all other assays above

CCCCc1nc2cccnc2n1Cc1ccc(-c2ccccc2-c2nnn[nH]2)cc1
active: [6] 50 µM | [7] 74.6 µM
inactive: [1] | [3] | [4] | [5] | [8]

CCCCC(CC)COC(=O)CCCCCCCC(=O)OCC(CC)CCCC (centres undefined)
not listed: [2]
inactive: all other assays above

CC(C)OC(=O)C(C)(C)Oc1ccc(C(=O)c2ccc(Cl)cc2)cc1
active: [6] 0.0439 µM
not listed: [1] | [9]
inactive: all other assays above

C#CC(O)C(CC)CCCC (centres undefined)
not listed: [2] | [9] | [10]
inactive: all other assays above

O=C(Oc1ccccc1)c1cccc(C(=O)Oc2ccccc2)c1
not listed: [2] | [8] | [9]
inactive: all other assays above

CCCC(=O)O
not listed: [2] | [9]
inactive: all other assays above

CSc1ccc(Oc2ccc(S(N)(=O)=O)cc2CN(C)C)cc1C
active: [3] 77 µM | [7] 72.7 µM
not listed: [2]
inactive: all other assays above

CC(COCC(C)OC(=O)c1ccccc1)OC(=O)c1ccccc1 (centres undefined)
not listed: [2] | [8] | [9]
inactive: all other assays above

Cn1cnc2c1c(=O)[nH]c(=O)n2C
not listed: [2] | [9] | [10]
inactive: all other assays above

CC(=O)OCC(COC(C)=O)OC(C)=O
not listed: [2] | [9] | [10]
inactive: all other assays above
